Measurements reported in PubChem BioAssay (NCATS).
Inconclusive results are not listed. Activity calls are given as the source filed them. Calls follow the shape of the dose curve; as a rule, active = well fitted curve in the direction sought with a large enough effect; inconclusive = small, poorly fitted or top-dose-only effect, or another doubt; inactive = no such curve, though single readings can be large; an effect the other way counts as inactive or inconclusive.

Columns and labels:
HaCat [1] = experiment: Cytotoxic Profiling of Annotated Libraries Using Quantitative High-Throughput Screening (AID 1296008); conditions: Five cell lines viability, CellTiter-Glo ATP luminescence, 48-72 h; max response: hits give low values; also: nearly all actives have a fitted effect of over 60% in size
In short: (§1)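 Cytotoxicity was measured as CellTiter-Glo ATP luminescence, read after 10 min at room temperature. Compound treatment of the cells lasted 48 or 72 hr at 37 degrees Celsius in a qHTS format.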

KB-3-1 = experiment: as above; conditions: Five cell lines viability, CellTiter-Glo ATP luminescence, 48-72 h; max response: hits give low values
In short: as §1

NIH3T3 [2] = experiment: as above; conditions: Five cell lines viability, CellTiter-Glo ATP luminescence, 48-72 h; max response: hits give low values
In short: as §1

MCC-13 = experiment: qHTS assay to identify novel small-molecules to repurpose for Merkel cell carcinoma treatment (AID 1296009); conditions: MCC and control cell lines, CellTiter-Glo viability, 72 h; series mostly up to 46 µM; also: nearly all actives have a fitted effect of over 60% in size
In short: (§2)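 After compound transfer in DMSO, plates were kept 72 hr at 37 degree celsius. Luminescent ATP signal from CellTiter-Glo served as viability measure, normalized against DMSO and no-cell controls.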

MCC-26 = experiment: as above; conditions: MCC and control cell lines, CellTiter-Glo viability, 72 h; series mostly up to 46 µM
In short: as §2

MKL-1 = experiment: as above; conditions: MCC and control cell lines, CellTiter-Glo viability, 72 h; series mostly up to 46 µM
In short: as §2

MKL-2 = experiment: as above; conditions: MCC and control cell lines, CellTiter-Glo viability, 72 h; series mostly up to 46 µM
In short: as §2

NIH3T3 [3] = experiment: as above; conditions: MCC and control cell lines, CellTiter-Glo viability, 72 h; at 44.8 µM (top of the series) unless noted
In short: as §2

UISO = experiment: as above; conditions: MCC and control cell lines, CellTiter-Glo viability, 72 h; series mostly up to 46 µM
In short: as §2

WaGa = experiment: as above; conditions: MCC and control cell lines, CellTiter-Glo viability, 72 h; series mostly up to 46 µM
In short: as §2

C33A = experiment: Primary qHTS to identify gynecologic anti-cancer compounds using libraries of approved drugs and bioactive compounds (AID 1345084); conditions: Gynecologic cancer cell panel viability, ATPlite luminescence, 48 h; series mostly up to 57.5 µM; also: nearly all actives have a fitted effect of over 55% in size
In short: (§3)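 ATP-based viability (ATPlite), 1,000 cells/well, 16 h pre-incubation, 48 h compound at 37 C, 5% CO2, 15 min RT before read.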

CAOV3 = experiment: as above; conditions: Gynecologic cancer cell panel viability, ATPlite luminescence, 48 h; series mostly up to 57.5 µM
In short: as §3

CASKI = experiment: as above; conditions: Gynecologic cancer cell panel viability, ATPlite luminescence, 48 h; series mostly up to 57.5 µM
In short: as §3

Es-2 = experiment: as above; conditions: Gynecologic cancer cell panel viability, ATPlite luminescence, 48 h; series mostly up to 57.5 µM
In short: as §3

HeLa = experiment: as above; conditions: Gynecologic cancer cell panel viability, ATPlite luminescence, 48 h; series mostly up to 57.5 µM
In short: as §3

Hek293T [4] = experiment: as above; conditions: Gynecologic cancer cell panel viability, ATPlite luminescence, 48 h, control line for the selectivity index; series mostly up to 57.5 µM
In short: as §3

JEG-3 = experiment: as above; conditions: Gynecologic cancer cell panel viability, ATPlite luminescence, 48 h; series mostly up to 57.5 µM
In short: as §3

HACAT [5] = experiment: qHTS assay to identify novel small-molecules to repurpose for Merkel cell carcinoma treatment (AID 1296009); conditions: MCC and control cell lines, CellTiter-Glo viability, 72 h; at 44.8 µM (top of the series) unless noted; also: nearly all actives have a fitted effect of over 60% in size
In short: as §2

OV90 = experiment: Primary qHTS to identify gynecologic anti-cancer compounds using libraries of approved drugs and bioactive compounds (AID 1345084); conditions: Gynecologic cancer cell panel viability, ATPlite luminescence, 48 h; series mostly up to 57.5 µM; also: nearly all actives have a fitted effect of over 55% in size
In short: as §3

HEK293T [6] = experiment: qHTS assay to identify novel small-molecules to repurpose for Merkel cell carcinoma treatment (AID 1296009); conditions: MCC and control cell lines, CellTiter-Glo viability, 72 h; at 44.8 µM (top of the series) unless noted; also: nearly all actives have a fitted effect of over 60% in size
In short: as §2
% is scaled to controls: 0 for no effect and ±100 for the full control effect.

Cn1cc(S(C)=O)c(=O)c2ccc(F)cc21 (stereo not given)
inactive: max response (HaCat [1]) -31% | max response (KB-3-1) 2.67% | outcome (NIH3T3 [2]) | Potency (MCC-13) | Potency (MCC-26) | Potency (MKL-1) | Potency (MKL-2) | outcome (NIH3T3 [3]) | Potency (UISO) | Potency (WaGa) | Potency (C33A) | Potency (CAOV3) | Potency (CASKI) | Potency (Es-2) | Potency (HeLa) | Potency (Hek293T [4]) | Potency (JEG-3)

Cc1ccc(/C=N/n2c(-c3ccccc3)csc2=S)cc1
inactive: outcome (HaCat [1]) | max response (KB-3-1) -9.01% | max response (NIH3T3 [2]) -3.86% | outcome (HACAT [5]) | Potency (MCC-13) | Potency (MCC-26) | Potency (MKL-1) | Potency (C33A) | Potency (CAOV3) | Potency (CASKI) | Potency (Es-2) | Potency (HeLa) | Potency (Hek293T [4]) | Potency (JEG-3) | Potency (OV90)

Nc1c[n+](N2CCOCC2)no1
inactive: max response (HaCat [1]) -23.5% | max response (KB-3-1) -10.9% | outcome (NIH3T3 [2]) | outcome (HEK293T [6]) | Potency (MCC-13) | Potency (MCC-26) | Potency (MKL-1) | Potency (MKL-2) | outcome (NIH3T3 [3]) | Potency (UISO) | Potency (WaGa) | Potency (C33A) | Potency (CAOV3) | Potency (CASKI) | Potency (Es-2) | Potency (HeLa) | Potency (Hek293T [4]) | Potency (JEG-3) | Potency (OV90)

N[C@@H](Cn1ccc(=O)c(O)c1)C(=O)O
inactive: outcome (HaCat [1]) | max response (KB-3-1) 7.53% | max response (NIH3T3 [2]) 0.301% | outcome (HACAT [5]) inactive [at 4.96 µM] | activity change, negative = cytotoxicity (C33A) 19.3% [at 6.55 µM] | activity change, negative = cytotoxicity (CAOV3) 11.6% [at 6.55 µM] | activity change, negative = cytotoxicity (CASKI) 1.33% [at 6.55 µM] | activity change, negative = cytotoxicity (Es-2) 4.8% [at 6.55 µM] | activity change, negative = cytotoxicity (HeLa) -0.102% [at 6.55 µM] | activity change, negative = cytotoxicity (Hek293T [4]) -0.477% [at 6.55 µM] | activity change, negative = cytotoxicity (JEG-3) 1.6% [at 6.55 µM] | activity change, negative = cytotoxicity (OV90) 12.3% [at 6.55 µM]

CCC(=O)O[C@H]1[C@H](O[C@@H]2[C@@H](C)[C@H](O[C@H]3C[C@@](C)(OC)[C@@H](O)[C@H](C)O3)[C@@H](C)C(=O)O[C@H](CC)[C@@](C)(O)[C@H](O)[C@@H](C)C(=O)[C@H](C)C[C@@]2(C)O)O[C@H](C)C[C@@H]1N(C)C
inactive: max response (HaCat [1]) 0.29% | max response (KB-3-1) 2.69% | max response (NIH3T3 [2]) 1.01% | outcome (HEK293T [6]) | Potency (MCC-13) | Potency (MCC-26) | Potency (MKL-1) | Potency (MKL-2) | Potency (UISO) | Potency (WaGa) | Potency (C33A) | Potency (CAOV3) | Potency (CASKI) | Potency (Es-2) | Potency (HeLa) | Potency (JEG-3) | Potency (OV90)

O=P(O)(O)OCC(O)CO (stereo not given)
inactive: max response (HaCat [1]) 0.361% | max response (KB-3-1) -6.39% | outcome (NIH3T3 [2]) | Potency (MCC-13) | Potency (MCC-26) | Potency (MKL-1) | Potency (MKL-2) | outcome (NIH3T3 [3]) | Potency (UISO) | Potency (WaGa) | Potency (C33A) | Potency (CAOV3) | Potency (CASKI) | Potency (Es-2) | Potency (HeLa) | Potency (Hek293T [4]) | Potency (JEG-3) | Potency (OV90)

CC(=O)OCC(=O)Nc1cc(C#N)cc(NC(=O)COC(C)=O)c1Cl
inactive: max response (HaCat [1]) 0.636% | outcome (KB-3-1) | max response (NIH3T3 [2]) -0.147% | Potency (MCC-13) | Potency (MCC-26) | Potency (MKL-1) | Potency (MKL-2) | Potency (UISO) | Potency (WaGa) | Potency (C33A) | Potency (CAOV3) | Potency (CASKI) | Potency (Es-2) | Potency (HeLa) | Potency (Hek293T [4]) | Potency (JEG-3) | Potency (OV90)
